# Bioassay records as filed in PubChem BioAssay.
# In the library only some 0.86% were active in any assay of this set; here they are far more common.
# AmpC detergent: blocks E. coli AmpC beta-lactamase in detergent assay; Potency, µM (series often up to 114 µM), for inactives: top-dose activity change, negative = inhibition, most hits filed as inhibitors; P00811; AmpC hydrolysis of nitrocefin, absorbance 480 nm, 0.01% Triton; AID 485294; actives 0.041% (n = 370,000);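 also: 0% = no-compound wells and -100% = no-enzyme wells; nearly all actives have a fitted effect of over 25% in size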
# Target sequence (P00811 whole entry, looked up): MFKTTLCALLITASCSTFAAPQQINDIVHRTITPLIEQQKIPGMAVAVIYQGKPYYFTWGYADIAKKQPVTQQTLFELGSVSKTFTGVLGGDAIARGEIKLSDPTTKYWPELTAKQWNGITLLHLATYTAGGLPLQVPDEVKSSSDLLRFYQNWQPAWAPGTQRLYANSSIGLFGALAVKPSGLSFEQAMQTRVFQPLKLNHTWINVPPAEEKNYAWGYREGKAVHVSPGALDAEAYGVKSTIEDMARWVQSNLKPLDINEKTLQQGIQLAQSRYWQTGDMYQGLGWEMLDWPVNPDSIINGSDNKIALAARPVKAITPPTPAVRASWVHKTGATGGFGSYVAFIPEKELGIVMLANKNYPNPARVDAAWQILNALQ
#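 20 mM phosphate pH 7.0 + 0.01% (detergent screen) or 0.0001% Triton X-100; 5.3 nM AmpC reagent; cpd preinc 15 min RT; nitrocefin (800 uM stock) to start; A480 q20 s × 4 min; Activity was normalised to no-enzyme and no-compound control wells.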
# AMA1 RON2 block: disrupts binding of P. falciparum AMA1 to RON2; AlphaScreen AMA1-biotinylated RON2 peptide binding; Potency, µM (doses to about 58.2 µM), for the others: at the top dose activity change, negative = inhibition, most hits filed as inhibitors; actives 0.2% (n = 360,000);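 also: 0% = vehicle wells and -100% = peptide control; nearly all actives have a fitted effect of over 45% in size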
#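 AMA1 (3D7) with his tag at 25 nM final met compounds first, then biotinylated RON2 peptide at 25 nM; detection used donor plus acceptor beads, 10 µg/mL apiece, read by AlphaScreen after 30 min at room temperature.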
# AmpC inh no detg: inhibitors of E. coli AmpC beta-lactamase without detergent; P00811; AmpC nitrocefin hydrolysis, absorbance 480 nm, 0.0001% Triton; Potency, µM (titrated, usually from 57.1 µM), for the others: at the highest dose activity change, negative = inhibition, hits mostly inhibitors; actives 0.52% (n = 330,000); AID 485341;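 also: plate controls were no compound for no effect and no enzyme for full effect; nearly all actives have a fitted effect of over 20% in size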
#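 AmpC (5.3 nM in the dispensed reagent) in 20 mM phosphate pH 7.0 with 0.01% (detergent screen) or 0.0001% Triton X-100 was preincubated with compounds for 15 min at room temperature. Nitrocefin was then added from an 800 uM solution, and hydrolysis was followed at 480 nm.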
# NS1 function inh: blocks influenza NS1 protein function; AID 2326; actives 0.4% (n = 270,000); Potency, µM (series often up to 46.1 µM), without a hit: top-dose activity, positive = more growth; calls by dose curve; also: actives are rising curves; nearly all actives have a fitted effect of over 50% in size
#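 OD600 was taken as the measure of yeast growth restored by compound in an NS1-expressing S. cerevisiae strain. Cells had been washed out of glucose medium and diluted 1:100 into galactose -URA medium, pH 6.0.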
# Active calls of the source: *; ? = inconclusive; . = not tested or not shown; ! = not active in a repeat. Unless noted, calls follow the shape of the dose curve; as a rule, active = well fitted curve in the direction sought with a large enough effect; inconclusive = small, poorly fitted or top-dose-only effect, or another doubt; inactive = no such curve, though single readings can be large; an effect the other way counts as inactive or inconclusive. Potency is read from the fitted curve at half-maximal effect.
SMILES,AmpC detergent,AMA1 RON2 block,AmpC inh no detg,NS1 function inh
CC1CCN(C2=C(NS(=O)(=O)c3ccc(Cl)cc3)C(=O)c3ccccc3C2=O)CC1,-1%,?,?,6%
CC(=O)n1nc(-c2ccccc2)nc1NCc1ccc(N(C)C)cc1,2%,8.9µM*,21%,-9%
Cc1cccc(NC(=O)/C(C#N)=C/c2cn(CC(=O)NCc3ccco3)c3ccccc23)c1,-8%,0%,14µM*,4%
OCCN1CCN(c2ncnc3nc[nH]c23)CC1,?,-2%,45µM*,-105%
COc1cccc(C(=O)OCC(=O)NC23CC4CC(CC(C4)C2)C3)c1,.,21%,-7%,.
CC(C)(C)NC(=O)C(c1c[nH]c2ccccc12)N(C(=O)Cn1nnc(-c2ccc(Cl)cc2)n1)c1ccccc1F (stereo not given),-20%,-4%,2%,?
COc1nc(N)c(S(=O)(=O)c2ccccc2C)cc1C#N,6%,-2%,0.16µM*,-3%
O=C(Nc1nc(-c2ccc([N+](=O)[O-])cc2)cs1)c1c(F)cccc1F,-2%,6%,-12%,13%
CCN=c1scc(C)n1/N=C/c1ccc(O)c(O)c1O,-3%,?,10µM*,-14%
C[C@H](CO)N1C[C@H](C)[C@@H](CN(C)Cc2ccc(C(=O)Nc3ccccc3N)cc2)Oc2c(NC(=O)C3CCCCC3)cccc2C1=O,.,-8%,265%,.
COC(=O)C1=C(C(=O)OC)SC2(S1)C(C(=O)OC)=C(C(=O)OC)Sc1c2ssc1=O,.,28µM*,.,.
COCCN(C(=O)COC(=O)C12CC3CC(CC(C3)C1)C2)c1c(N)n(Cc2ccccc2)c(=O)[nH]c1=O,.,-21%,.,.
Cc1ccn2cc(CNC(=O)c3cccs3)nc2c1,?,0%,3.5µM*,-5%
CCCn1c(C)nc2c(c1=O)c1nc3ccccc3nc1n2CCc1ccccc1,.,.,.,20%
COc1cc(NS(=O)(=O)c2ccc(NC(=S)NC(=O)C3CCCC3)cc2)nc(OC)n1,-1%,-5%,16µM*,13%
CC(C)C(=O)NC(NC(=O)C(C)C)c1ccc([N+](=O)[O-])cc1,-7%,?,-15%,8%
Cc1onc(-c2ccccc2Cl)c1C(=O)N[C@@H]1C(=O)N2[C@@H]1SC(C)(C)[C@@H]2C(=O)O,0.35µM*,14%,0.79µM*,.
Cc1cc2oc(=O)cc(CSc3nc(N)cc(N)n3)c2cc1C(C)C,-6%,-10%,2.8µM*,12%
CC1=CC(=O)C(Sc2ccc(C)cc2)=CC1=O,.,13µM*,.,.
CCN(c1ccc(OC)cc1)c1ncnc2nc[nH]c12,?,13%,-2%,6%
O=C(Nc1cccc(Cl)c1)c1cccc(Oc2ccc([N+](=O)[O-])cc2Cl)c1,-18%,-14%,?,0%
N#CC(C#N)=c1ccc2c(c1)NC1(CCCCC1)N=2,3%,22µM*,-14%,-89%
O=C1CN(C(=O)CNCc2ccccc2)c2ccccc2N1,6%,?,-19%,4%
COc1ccc(Nc2nc(N3CCCC3)c3ccccc3n2)cc1,-9%,?,-16%,-5%
N#CC1=C(N)OC2=C(CCC/C2=C/c2ccoc2)C1c1ccoc1 (stereo not given),0%,.,0.28µM*,-33%
SMILES,AmpC detergent,AMA1 RON2 block,AmpC inh no detg,NS1 function inh
CCc1nnc(NC(=O)CC(CN(C)S(=O)(=O)c2ccccc2)c2ccccc2)s1 (stereo not given),?,-5%,40µM*,-6%
O=C(CCc1nc2sc3c(c2c(=O)[nH]1)CCCC3)NCCc1ccccc1,3%,-11%,-9%,.
COc1ccc(C(=O)Nc2cc(C)c3c(=O)oc4ccccc4c3n2)cc1,?,0%,8.9µM*,14%
COc1ccc(/C=C/C(=O)OCC(=O)Nc2cc(S(=O)(=O)N(C)C)ccc2Cl)cc1,2%,-19%,-14%,-10%
CCCOc1ccccc1-n1sc2c(c1=S)-c1cc(OC)cc3c1N(C(=O)C3=O)C2(C)C,-11%,2.8µM*,-15%,14%
CC(C)(C)c1ccc(C(=O)Nc2cc(-c3ccccc3)nn2-c2ccccc2)cc1,4%,.,.,.
Cn1ccc2c(N3CCCCCCC3)cc3c(c21)C1CCC3O1 (stereo not given),.,25µM*,.,.
c1coc(-c2ncc[nH]2)c1,5%,28µM*,-23%,0%
N=C1SC(c2ccccc2)C(=O)N1c1ncc(Cc2ccccc2Cl)s1 (stereo not given),-12%,74%,16µM*,7%
Cc1ccc(N2C(=O)CSC23C(=O)N(CC(=O)NCc2ccccc2)c2ccccc23)cc1C (stereo not given),1%,.,.,.
C=CCn1c(O)c(N=NC(=S)Nc2ccccc2C)c2cc(S(=O)(=O)N3CCOCC3)ccc21,-18%,57%,44%,13µM*
COc1cc(CN2CCN(C(C)C)C(CCO)C2)ccc1OCc1ccccc1 (stereo not given),5%,-9%,39%,2%
COc1cccc(NC(=S)NCCC(c2ccccc2)c2ccccc2)c1,4%,-2%,-30%,11%
Cc1ccc(-c2nc(NC(=O)CSc3nc(C)nc4sc5c(c34)CCCC5)ns2)cc1,22%,.,.,.
COc1cccc(-c2sc3ccc(OC)cc3c2-c2ccc(OCCN(C)C)cc2)c1,.,14µM*,137%,.
Cc1cc(C)c(S(=O)(=O)NCCn2ccc3ccccc32)c(C)c1,?,-7%,40µM*,-38%
c1ccc2c(c1)CCc1ccccc1C2=C1CCNCC1,.,-14%,.,.
Cc1cc(C(=O)Nn2c(-c3ccc(Br)cc3)nc3ccccc3c2=O)ccc1[N+](=O)[O-],-13%,3%,14µM*,17%
O=[N+]([O-])c1ccccc1-c1ccc(C(=S)N2CCCCC2)o1,7%,25µM*,-35%,-2%
CCCCC(=O)NC(=S)Nc1ccc(S(=O)(=O)N2CCCC2)cc1,-11%,-10%,13µM*,9%
Cc1ccc2nc(Cl)c(/C=N/n3c(C)nnc3C)cc2c1,1%,-11%,-26%,.
CCOC(=O)c1cc2c(=Cc3ccc(N(C)C)cc3)c3ccccc3n2[n+]1C,.,20µM*,.,.
CC(NC(=O)C1CCCN(S(=O)(=O)c2cccs2)C1)c1ccccc1 (stereo not given),-3%,26%,3.2µM*,-9%
Cc1cc(C)c2nc(SCC(=O)N3CC(=O)Nc4ccccc43)c(C#N)cc2c1,2%,10%,3.5µM*,11%
CC1Cc2nc(SCC(=O)N3CCN(c4ccccc4)CC3)n(C)c(=O)c2S1 (stereo not given),?,-8%,1.6µM*,-21%
Cc1ccc(NC(=O)c2cc(-c3ccc(C)c(C)c3O)n[nH]2)cc1C,-17%,60%,-23%,5%
COc1cccc(-n2sc3c(c2=S)-c2cc(OC)ccc2NC3(C)C)c1,?,22µM*,-25%,17%
